# Bioassay records (PubChem BioAssay)
# Sampled rows, rich in hits. Any-hit rate of the full collection: about 4.7%.
# tim23-1 inh: growth inhibitors of tim23-1 mutant yeast, primary screen, luminescence, uHTS; 330,000 tested, 1.3% active; S. cerevisiae tim23-1 growth, BacTiter-Glo luminescence, 24 h; inhibition, % at 20 µM;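 active = growth inhibition of the mutant yeast at or above 50%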;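 note: temperature-sensitive mutant grown at 25 °C; plate controls were DMSO-treated mutant yeast for no effect and medium wells lacking yeast for full effect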
# PfHsp90 set2: growth inhibition of PfHsp90-expressing yeast, primary screen, antimalarial PfHsp90 inhibitor project, S. cerevisiae, BacTiter-Glo luminescence, single point, set 2. inhibition, % at 9.4 µM. BacTiter-Glo ATP, 48 h; yeast lacking PDR1 and PDR3 efflux regulators. AID 504621, 2011. 310,000 tested, 0.32% active;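 active = every replicate shows inhibition above about 80%, whatever the replicate mean, limit read from the data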;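 note: 0% = DMSO neutral controls and 100% = 20 µM radicicol positive controls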
# SKKanGAS inh: S. pyogenes SKKanGAS growth inhibitors in kanamycin, primary screen, streptokinase expression inhibitor project, SKKanGAS strain, BacTiter-Glo luminescence | 300,000 tested, 1.3% active | inhibition, % at 7.5 µM | 6 h;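 active = mean replicate score, as percent of positive control median, at least 50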;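 note: strain carries kanamycin resistance gene driven by streptokinase promoter and grows in 40 µg/ml kanamycin; loss of luminescence reflects streptokinase promoter inhibition or plain growth inhibition; 0% = median of DMSO wells and 100% = positive control at its reference dose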
# EBI2 block: EBI2 receptor antagonists, beta-arrestin recruitment, primary screen, cell-based, luminescence, 7a,25-OHC stimulation, uHTS; 7a,25-OHC stimulated; inhibition, % at 5 µM; 360,000 tested, 0.81% active; AID 651636, 2012; in the data active = inhibition above about 38%;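 note: enzyme fragment complementation signal reports receptor beta-arrestin coupling in cells; 0% = agonist plus DMSO wells and 100% = wells without agonist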
# Target sequence (P32249 whole entry, looked up, the tested form may be a part): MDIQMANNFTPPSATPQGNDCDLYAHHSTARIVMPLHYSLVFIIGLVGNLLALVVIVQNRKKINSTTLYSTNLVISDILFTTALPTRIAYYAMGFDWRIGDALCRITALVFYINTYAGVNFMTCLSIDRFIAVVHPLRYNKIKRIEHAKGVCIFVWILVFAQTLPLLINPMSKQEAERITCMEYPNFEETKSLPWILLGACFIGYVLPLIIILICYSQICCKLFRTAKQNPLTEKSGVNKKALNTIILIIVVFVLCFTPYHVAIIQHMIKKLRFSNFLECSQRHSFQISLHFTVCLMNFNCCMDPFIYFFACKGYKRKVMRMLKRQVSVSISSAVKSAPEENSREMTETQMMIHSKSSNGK
# TIM10 inh: growth inhibitors of isogenic TIM10 control yeast, primary screen, counter-screen for tim10-1 yeast inhibitor project, luminescence, uHTS. S. cerevisiae TIM10 strain growth, BacTiter-Glo luminescence, 24 h. inhibition, % at 10 µM. 330,000 tested, 1.4% active;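 active = inhibition of 40% or more at the single tested concentration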;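 note: wild-type TIM10 isogenic control strain grown at permissive 25 °C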
# tim10-1 inh: growth inhibitors of tim10-1 mutant yeast, primary screen, luminescence, uHTS; AID 463190, 2010; inhibition, % at 20 µM; S. cerevisiae tim10-1 ts strain growth, BacTiter-Glo, 24 h; 330,000 tested, 2.2% active;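 active = inhibition of at least 40%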;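 note: mutant grown at 25 °C; 0% = DMSO wells with yeast and 100% = wells holding no yeast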
# tim23-1 confirm: tim23-1 mutant yeast growth inhibitors, confirmation, luminescence, single concentration | shares compounds with tim23-1 inh | S. cerevisiae tim23-1 growth, BacTiter-Glo luminescence, 24 h | inhibition, % at 20 µM | 4,400 tested, 83% active | AID 463218, 2010;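 active = inhibition above about 39% in either of two replicate wells at 20 µM, limit read from the data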;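 note: temperature-sensitive tim23-1 mutant grown at 25 °C; 0% = DMSO wells with yeast and 100% = medium wells without yeast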
# * marks the source's active call; other numbers are inactive results; / = no result shown.
SMILES,tim23-1 inh,PfHsp90 set2,SKKanGAS inh,EBI2 block,TIM10 inh,tim10-1 inh,tim23-1 confirm
CCOc1ccccc1C(=O)Oc1ccc2ccc(=O)oc2c1,68.3*,9.5,0.2,-5.1,32.1,5.1,47.1*
C=CCn1c(SCc2cc(=O)n3ccsc3n2)nc2ccccc2c1=O,51.3*,-62.8,5.1,11.4,5.2,10.8,56.1*
CC1(C)C=Cc2c(ccc3c2OC[C@H](c2ccc(O)cc2O)C3)O1,74.8*,106.0*,/,-13.0,27.8,-52.6,-7.6
Cc1ccc(C(=O)C=CC=Cc2ccccc2)cc1,/,/,/,12.9,/,/,/
O=C(/C=C/[C@H]1O[C@@H](n2ccc(=O)[nH]c2=O)[C@H](O)[C@@H]1O)NC1CCN(Cc2ccccc2)C1 (stereo partly drawn),/,/,/,-7.8,/,/,/
O=[N+]([O-])c1cc(C(F)(F)F)ccc1Sc1nccn1Cc1ccccc1,10.8,-8.9,1.7,2.9,17.1,22.1,/
COc1ccc(-c2csc(Nc3cc(C)ccn3)n2)cc1OC,94.0*,-20.3,7.6,11.9,17.7,24.8,30.8
CC(c1ccccn1)N(C)C(=O)c1ccc2nc(Cc3ccccc3F)oc2c1 (stereo not drawn),26.4,-39.6,5.0,4.2,17.5,24.0,/
CSc1nnc(-c2cc3c(s2)-c2ccccc2CC3)o1,34.5,-18.5,16.7,-7.9,2.2,32.5,/
C=CCn1c(SCc2cc(=O)n3ccsc3n2)nc2cc(Cl)ccc2c1=O,55.4*,42.0,-0.6,8.2,28.9,26.9,58.5*
CC(/C=N/NC(=O)c1cccs1)=C\c1ccco1,63.7*,3.1,-9.3,-4.4,23.1,6.0,71.0*
Cc1ccc(S(=O)(=O)NCc2csc(-c3cccs3)n2)cc1,58.9*,3.8,-6.2,0.5,30.6,36.0,43.0*
O=C(Cn1ncc2c1-c1ccccc1OC2)Nc1nc2ccccc2s1,61.7*,-4.3,-2.6,-6.6,26.6,12.3,56.6*
COc1ccc(OC)c(S(=O)(=O)N2CCC(C(=O)N3CCc4ccccc4C3)CC2)c1,19.1,-15.0,-13.7,2.5,20.2,33.2,/
CCOC(=O)c1ccc(N2C(=O)CC(N3CCN(Cc4ccccc4)CC3)C2=O)cc1 (stereo not drawn),25.5,5.3,-6.2,-5.7,7.7,28.3,/
CCOC(=O)N/N=C/c1ccc(N(CC)CC)cc1O,60.2*,-8.1,29.8,19.9,37.3,36.5,72.5*
CC(C)NC(=O)CCCc1c[nH]c2ccccc12,7.2,1.7,-9.8,8.7,-2.6,-3.2,/
Cc1ccnc(NC(=O)c2ccc3c(c2)C(=O)N(CC(C)C)C3=O)c1,63.3*,12.6,10.0,-3.2,32.5,18.6,56.7*
CCCCCC(=O)c1ccc(O)cc1O,53.7*,-34.3,-3.8,3.2,32.9,25.2,47.2*
O=c1[nH]c(-c2ccccn2)nc2ccccc12,1.7,-1.7,3.7,-2.7,-12.9,-2.0,/
O=C(NCc1ccccc1)C(c1cccnc1)N(C(=O)c1csnn1)c1ccccc1 (stereo not drawn),-0.3,14.8,0.6,-7.7,-14.0,-10.0,/
Cc1ccc(C(=O)/C=C/C(=O)c2ccc(C)cc2)cc1,57.8*,17.7,61.9*,28.0,36.1,32.1,-71.7
COc1ccc(C(=O)N2CCN(c3ccc(C)cc3)CC2)cc1OC,16.6,26.7,-3.9,16.9,2.5,15.5,/
COc1ccccc1-c1sc2ccccc2c1-c1ccc(O)cc1,54.8*,114.3*,/,-1.4,32.9,-18.7,4.1
Clc1ccc(-c2csc3ncnc(Cl)c23)cc1,59.7*,-16.3,2.4,8.9,-12.9,9.1,41.6*
SMILES,tim23-1 inh,PfHsp90 set2,SKKanGAS inh,EBI2 block,TIM10 inh,tim10-1 inh,tim23-1 confirm
C=CCOc1ccc(CN(C)Cc2nc3cc(C(F)(F)F)ccc3c(=O)[nH]2)cc1,11.9,16.8,5.6,0.0,10.5,27.0,/
COc1cc2c(cc1OC)C1Cc3ccc(OC)c(OC)c3C[N+]1([O-])CC2 (stereo not drawn),-6.6,-4.3,0.0,-1.4,-8.6,-10.2,/
Cc1nc2cc(C(=O)OCC(=O)Nc3cccc(Cl)c3)ccc2n1-c1ccccc1,52.9*,48.9,18.8,-2.6,15.6,11.9,30.0
CCCNC(=O)Cn1cnc2sc(C(=O)N3CCN(Cc4ccc5c(c4)OCO5)CC3)c(C)c2c1=O,6.0,17.2,2.3,-0.7,16.3,12.0,/
CC1(C(=O)NCc2cccc3ccccc23)CCN1Cc1ccccc1OC(F)F (stereo not drawn),/,/,/,26.5,/,/,/
COc1ccc(-c2c(C)[nH]n3c(=O)c(Cc4ccccc4)c(C)nc23)cc1OC,11.0,30.6,2.6,2.9,-4.8,9.3,/
CC1(C)CCN(Cc2ccccc2)C1CC#N (stereo not drawn),-4.3,/,0.3,7.8,6.8,4.1,/
O=C(N/N=C/C(Cl)=C/c1ccccc1)c1ccccc1F,50.9*,-6.7,-6.0,8.2,4.4,20.7,27.1
COc1cc2c(cc1OC)[C@@H](NC(=O)COc1ccccc1)[C@H](OCc1ccccc1)C2,40.0,-5.8,/,-0.8,0.3,10.1,/
CC(C)OCCCNC(=O)CNC(=O)c1ccc(Cl)c(Cl)c1,9.0,0.4,-6.1,-9.6,-0.7,-2.1,/
Cc1ccc2nc(-c3cc(-c4ccccc4)no3)cn2c1,54.9*,-0.1,-10.4,16.7,30.1,3.3,47.2*
CC(=O)c1c(C)[nH]c(C(=O)OCc2nnc(-c3ccc([N+](=O)[O-])cc3)o2)c1C,-7.5,-12.5,/,-2.4,0.2,3.7,/
CC1COC(c2cccn2Cc2ccccc2Cl)=N1 (stereo not drawn),-1.3,-3.8,10.3,8.0,14.7,17.4,/
CCOC(=O)CC1c2nc3ccccc3cc2CN1C(=O)OCC (stereo not drawn),/,/,/,-1.1,/,/,/
CC(=O)Oc1ccc(/C=C2/CCc3ccccc3C2=O)cc1,60.0*,-7.8,34.6,-3.0,30.8,-11.4,51.4*
COc1cccc(C(=O)Oc2cc3c4c(c2)C(C)=CC(C)(C)N4C(=O)C3=O)c1,62.6*,-116.5,18.2,2.5,29.1,27.9,69.6*
CCCCC(=O)NC(c1ccc(N(C)C)cc1)c1ccc2cccnc2c1O (stereo not drawn),53.7*,69.7,4.7,4.3,-53.6,-6.8,52.5*
O=C(NC1CCCCCC1)c1c(O)nc2sccn2c1=O,69.4*,-10.2,34.3,-9.8,36.6,38.8,45.5*
COc1cc(OC)c(-c2nc3ccccc3s2)cc1OC,35.9,-8.9,-3.1,14.0,12.4,0.2,/
Cc1ccc(Cl)c(OCCN2CCc3ccccc3C2)c1,13.9,4.1,15.9,-6.5,-63.2,-54.1,/
